# PubChem BioAssay AID463173 (ICCB-Longwood Screening Facility, Harvard Medical School, 2010)
# Out of some 52,000 compounds screened, about 1,700 (3.3%) were called active. No stated cut-off is given here; in the data, active means survival mostly below about 52% (no sharp cut-off); inactive means mostly above about 56%. The list comes from a sample in which actives are over-represented; it also holds similar structures and randomly drawn compounds.
# Test system: Wild type
# Experiment: growth inhibition of S. aureus wild type versus tarO mutant, primary screen, teichoic acid synthesis inhibitors, RN4220, OD600 (AID 463173)
# Conditions: S. aureus RN4220 wild type/DeltatarO growth, OD600, 18 h, hits give low values, screened at 18.75 µg/mL (by protocol)
row,SMILES,survival
1,COc1ccc(CNS(=O)(=O)c2cc(Br)cc3c2N(C(C)=O)C(C)C3)cc1 (configuration not stated),138% (inactive)
2,Clc1ccc(-c2nc3ccccn3c2Nc2ccc3c(c2)OCCO3)s1,79% (inactive)
3,CCc1cccc(C)c1NC(=O)c1cc(C)nc2c1c(C)nn2-c1cccc(Cl)c1C,78% (inactive)
4,CCc1ccc(C2C(C(=O)Nc3ccc(Cl)cc3)=C(C)Nc3ncnn32)cc1 (configuration not stated),59% (inactive)
5,O=C1c2[nH]nc(-c3ccccc3O)c2C(c2ccc(Cl)cc2)N1CCc1ccccc1 (configuration not stated),4% (active)
6,CCC(=O)N1c2ccc(S(=O)(=O)CCC(=O)NCc3cccc(OC)c3)cc2CC1C (configuration not stated),82% (inactive)
7,CC(C)OCCCNC(=O)C(=O)Nc1ccc2nc3n(c(=O)c2c1)CCCCC3,99% (inactive)
8,COc1ccc(C(CC(=O)Nc2cccc(C)c2C)N2Cc3ccccc3C2=O)cc1 (configuration not stated),68% (inactive)
9,O=C1NC(=Nc2ccccc2)S/C1=C\c1ccc(C(=O)O)cc1,113% (inactive)
10,COc1ccc(C(Nc2ccccn2)c2ccc3ccc(C)nc3c2O)cc1C (configuration not stated),62% (inactive)
11,COc1ccccc1Cn1cc(C(=O)c2ccc(C)cc2)c(=O)c2cc(F)cc(F)c21,81% (inactive)
12,COC(=O)c1c(NC(=O)CCCOc2ccccc2C)sc2c1CCC2,4% (active)
13,COc1ccc(-c2nc(CSc3nnc(C)n4c3cc3oc(C)cc34)c(C)o2)cc1OC,89% (inactive)
14,CCCCOC(=O)c1c(C)oc2ccc(NS(=O)(=O)c3ccc(F)cc3C)cc12,1% (active)
15,Cc1ccc(CNC(=O)C(CC(C)C)N2Cc3ccccc3C2=O)cc1 (configuration not stated),136% (inactive)
16,Cc1ccc(NC(=O)N2CCN(c3cc(-c4noc(C)n4)ccc3C)CC2)c(F)c1,-6% (active)
17,COc1cccc(COC(=O)c2nn(-c3ccccc3)nc2N)c1,24% (inactive)
18,COc1ccc(CNCc2c(C(=O)O)c(C)n(Cc3ccc(Cl)cc3)c2C)c(OC)c1,101% (inactive)
19,CCOC(=O)c1sc2ncn(CC(=O)Nc3ccc(OC)c(Cl)c3)c(=O)c2c1C,78% (inactive)
20,COc1ccc(-n2ccnc(NCCc3ccc(Cl)cc3)c2=O)cc1OC,47% (inactive)
21,COc1ccc(-c2cc(C(=O)N3CCN(c4ccccc4)CC3)no2)cc1,16% (active)
22,Cc1ccc(Cn2c(Cc3ccccc3)nc3ccccc32)cc1,-1% (active)
23,COc1ccc(-n2cc(C(=O)Oc3cc(C)cc(C)c3)c3ccccc3c2=O)cc1,153% (inactive)

row,SMILES,survival
1,CCC(C)Cn1c(/C=C/c2ccccc2)nc2ccccc21 (configuration not stated),1% (active)
2,CCOCCc1nn2c(=O)cc(COC(=O)c3ccco3)nc2s1,85% (inactive)
3,Cc1n[nH]c(C)c1N1C(=O)c2cccc3c(N4CCCCC4)ccc(c23)C1=O,116% (inactive)
4,Cc1ccc(-n2nnnc2CNC(=O)c2cc(C(F)(F)F)cc(C(F)(F)F)c2)cc1C,-3% (active)
5,Cc1sc(-n2cccc2)c(C(C)NC(=O)Nc2cccc(C(F)(F)F)c2)c1C (configuration not stated),6% (active)
6,CN1CCN(C(=O)C(=O)Nc2c3c(nn2-c2ccc(F)cc2)CSC3)CC1,81% (inactive)
7,Cc1ccc(Cn2c(=N)n(CC(=O)c3ccccc3)c3ccccc32)cc1,107% (inactive)
8,O=C1NCN(c2ccccc2)C12CCN(c1nnnn1-c1ccccc1)CC2,102% (inactive)
9,CCOC(=O)c1c(Nc2ccc(F)cc2)nnc(-c2ccccc2)c1-c1ccccc1,1% (active)
10,CN(C)c1ccc(C(=O)Nc2c(C(=O)NC(C)(C)C)oc3ccccc23)cc1,65% (inactive)
11,COc1cc2c(c(OC)c1)C(c1cccc(F)c1F)CC(=O)N2 (configuration not stated),82% (inactive)
12,CCOC(=O)CSc1nc2cc3c(cc2c(=O)n1CCCCCC(=O)NCc1ccc2c(c1)OCO2)OCO3,81% (inactive)
13,COCCCNC(=O)c1cc2cc(S(=O)(=O)N3CCCCC3)ccc2n1C,73% (inactive)
14,O=C(CN1C(=O)c2ccccc2Sc2ncccc21)Nc1cccc(C(F)(F)F)c1,85% (inactive)
15,CC1CCCN(c2c(S(=O)(=O)c3ccccc3)cnc3ccc(Cl)cc23)C1 (configuration not stated),121% (inactive)
16,CCOC(=O)Cc1c(C)nc2cc(-c3ccc(C(C)(C)C)cc3)nn2c1C,-2% (active)
17,CCCN(CCC)CCNC(=O)C1CCN(c2nc3ccc(CC)cc3s2)CC1,67% (inactive)
18,O=C1CCCc2cc(S(=O)(=O)NCC3CCC(C(=O)NCc4ccc(F)cc4)CC3)ccc2N1 (configuration not stated),93% (inactive)
19,Cc1cc(C)cc(NC(=O)c2cccc3c2C(=O)N(C2CCCCC2)C3)c1,42% (inactive)
20,O=C(Nc1ccccc1C(F)(F)F)C1CCN(S(=O)(=O)c2ccccc2)CC1,72% (inactive)
21,O=C(Cn1ncn2nc(-c3cccs3)cc2c1=O)NCc1ccccc1Cl,94% (inactive)
22,Cc1cccc(-c2noc(-c3ccc(N4CCCC4)c([N+](=O)[O-])c3)n2)c1,81% (inactive)
23,COc1ccccc1C(=O)NCCn1cc(SCc2ccccc2Cl)c2ccccc21,28% (inactive)

row,SMILES,survival
1,Cc1ccccc1NC(=O)C(Cc1ccccc1)N1Cc2ccccc2C1=O (configuration not stated),76% (inactive)
2,COc1cc2ncc3c(-c4ccccc4)nn(CC(=O)NC4CCCCC4)c3c2cc1OC,79% (inactive)
3,CC1=C(C(=O)Nc2ccccc2)C(c2ccc[nH]2)n2ncnc2N1 (configuration not stated),-3% (active)
4,O=S1(=O)CCC(c2ccccc2)C1 (configuration not stated),100% (inactive)
5,Cc1ccc(-c2cnc(NCc3ccc(C(F)(F)F)cc3)n2C)cc1,-13% (active)
6,CC(=O)c1cccc(NC(=O)Cn2c(SCC(=O)Nc3ccc(F)cc3)nc3ccccc32)c1,-3% (active)
7,Fc1ccc(Nc2ncnc3onc(-c4ccc(Cl)cc4)c23)cc1Cl,71% (inactive)
8,N#Cc1ccccc1CSc1nnc(-c2ccc(Br)cc2)o1,73% (inactive)
9,COc1cccc(CNC(=O)CSc2n[nH]c(-c3ccccc3Cl)n2)c1,75% (inactive)
10,O=C(CSCc1cccc(F)c1)NCc1ccccc1,85% (inactive)
11,COc1ccc(NC(=O)c2ccco2)cc1NC(=O)C(C)C,90% (inactive)
12,CCOc1ccc(NC(=O)c2sc(-n3nc(C)c(CCC(C)C)c3C)nc2C)cc1,123% (inactive)
13,CC(C)OCCCNC(=O)CN1C(=O)COc2ccc(S(=O)(=O)N3CCCCCC3)cc21,98% (inactive)
14,Clc1cccc(C2=NC(c3cccs3)=Nc3ccc(Br)cc3N2)c1,79% (inactive)
15,CCC1CCCCN1CCCNC(=O)CN1C(=O)c2cccnc2Oc2ccc(Cl)cc21 (configuration not stated),65% (inactive)
16,Cc1nc(C)c(C(=O)N/N=C/c2ccc(O)cc2O)cc1C(=O)N/N=C/c1ccc(O)cc1O,108% (inactive)
17,CCOC(=O)c1cnc2c(ccc3ccccc32)c1Nc1ccccc1O,74% (inactive)
18,COc1cc2ccccc2cc1C(=O)Nc1cc(-c2nc3ccccc3o2)ccc1C,126% (inactive)
19,CSc1ncc(C(=O)NCc2cccc(F)c2)c(-c2ccccc2)n1,82% (inactive)
20,Cc1ccc2nc(COc3ccccc3NC(=O)C(C)(C)C)cc(=O)n2c1,66% (inactive)
21,COc1ccc2cc(CNc3ccc(C)cc3)c(=O)n(CC(=O)Nc3ccc(C)cc3Cl)c2c1,74% (inactive)
22,COc1cc(Nc2nc(-c3ccc(OC)c(OC)c3)nc3ccccc23)cc(OC)c1,0% (active)
23,Cc1ccc2c(c1)-c1c(c(C(=O)NCCc3ccccc3)nn1C)CS2,10% (active)

row,SMILES,survival
1,CCOc1ccc(N(CC(=O)Nc2ccccc2)S(C)(=O)=O)cc1,110% (inactive)
2,Cc1ccc(NC(=O)NCCOCCn2c(=O)oc3ccccc32)c(C)c1,88% (inactive)
3,CCOc1ccc(CNC(=O)CN2C(=O)CCn3nc(-c4cn(C)c5ccccc45)cc32)cc1OC,-6% (active)
4,COc1ccc(NC(=O)NC(C)c2c(-n3cccc3)sc(C)c2C)cc1OC (configuration not stated),76% (inactive)
5,CCOC(=O)c1c(NC(=O)CCCOc2ccc(C(C)(C)C)cc2)sc2c1CCC2,7% (active)
6,CC1CCN(C(=O)CN(C)S(=O)(=O)c2ccc3ccccc3c2)CC1,115% (inactive)
7,Cc1ccccc1C(=O)N(Cc1nc(-c2ccc(Cl)cc2)no1)C(C)C,86% (inactive)
8,COc1ccc(-n2cc(C(=O)N(C)c3cc(C)ccc3OC)c3ccccc3c2=O)cc1,114% (inactive)
9,CCc1ccc(N2C(=O)C3C4CCCC4=C4CCCC4C3C2=O)cc1 (configuration not stated),116% (inactive)
10,Cc1ccc(-c2nc(CN(C)C)cc(CN(C)C)c2O)cc1,121% (inactive)
11,Cc1cccc(-n2c(SCC(=O)Nc3ccccc3Cl)nc3n[nH]c(C)c3c2=N)c1,72% (inactive)
12,COc1ccccc1CNC(=O)C(=O)NCC(c1ccco1)S(=O)(=O)c1cccs1 (configuration not stated),101% (inactive)
13,COc1cc(NC(=O)C2CCN(c3nc4ccccc4nc3C(F)(F)F)CC2)cc(OC)c1,78% (inactive)
14,CCOc1cccc2cc(-c3nc4sc5c(c4c(=O)[nH]3)CCC(C)C5)c(=O)oc12 (configuration not stated),119% (inactive)
15,COc1ccc(-c2cccc(NS(=O)(=O)c3cc(C(F)(F)F)ccc3Cl)c2)nn1,59% (inactive)
16,COc1ccc(C(=O)NCC(c2ccco2)S(=O)(=O)c2ccccc2)cc1 (configuration not stated),-6% (active)
17,COc1ccc(NC(=O)CS(=O)CC(=O)Nc2cc(OC)ccc2OC)cc1 (configuration not stated),107% (inactive)
18,COc1cccc(CNC(=O)c2cc3c(s2)-c2ccccc2OC3)c1,65% (inactive)
19,CCOc1ccc(Nc2nn(-c3ccc(OC(F)(F)F)cc3)nc2C(C)=O)cc1,123% (inactive)
20,CCCN1C(=O)c2ccccc2CC1(C)C(=O)NC1CCCCC1 (configuration not stated),85% (inactive)
21,CCCS(=O)(=O)NCCc1sc2nc(-c3ccc(Cl)cc3)nn2c1C,81% (inactive)
22,CCOc1ccc(-n2c(SCC(=O)N3CCOCC3)nc3c([nH]c4ccccc43)c2=O)cc1,-3% (active)
23,Cc1oc2ncnc(N3CCOCC3)c2c1C(=O)N1CCN(c2cccc(C(F)(F)F)c2)CC1,-6% (active)
